The supplement of paper PMC13380429
Values without a mark were called inactive.

Tested on: Vero E6 infected with SARS-CoV-2
Experiment: inhibition of SARS-CoV-2 cytopathic effect; higher = more antiviral protection, active = above 15
Conditions: 48 h

SMILES | inhibition of SARS-CoV-2 cytopathic effect (1 nM) | inhibition of SARS-CoV-2 cytopathic effect (8.33 nM) | inhibition of SARS-CoV-2 cytopathic effect (100 nM) | inhibition of SARS-CoV-2 cytopathic effect (833.33 nM) | inhibition of SARS-CoV-2 cytopathic effect (10000 nM)
Cc1cnc(CNC(=O)c2c(=O)c3ccc(N4CCCN(C)CC4)nc3n3c2sc2ccccc23)cn1 | 0.83% | -2.59% | -1.2% | 4.48% | 0.59%
COc1ccc(CNC(=O)Nc2ncc([N+](=O)[O-])s2)cc1 | -1.91% | 2.48% | -0.26% | -1.47% | 2.28%
CC1CCN(CCCC(=O)c2ccc(F)cc2)CC1 [melperone] | 1.03% | -0.88% | -1.43% | 0.99% | 2.13%
Oc1c(Cl)cc(Cl)c(Cl)c1Cc1c(O)c(Cl)cc(Cl)c1Cl [hexachlorophene] | 0.56% | 1.77% | 0.2% | 2.38% | 8.62%
CC1(C)[C@H](C(=O)O)N2C(=O)C[C@H]2S1(=O)=O [sulbactam] | 2.32% | 2.68% | -2.37% | -0.56% | -3.63%
COc1[nH]c2ccc(F)cc2c1C(=O)OCC1CCN(CCNS(C)(=O)=O)CC1 | 2% | 2.46% | 0.98% | 0.39% | 1.56%
Cn1nc(-c2cccc(F)c2)n(C)c1=S [suritozole] | 3.45% | 1.68% | 1.49% | 1.52% | 1.85%
CN1CCC(CNc2ccc3ncc(-c4cccc(OC(F)(F)F)c4)n3n2)CC1 | 2.01% | 5.2% | 2.97% | -0.97% | 19.8% (active)
CN1Cc2ccccc2[C@@H]2c3cccc4[nH]cc(c34)C[C@H]21 | 0.05% | 0.93% | -1.06% | 0.95% | 2.21%
Cn1cc(-c2ccncc2)c(-c2ccc(OCc3ccc4ccccc4n3)cc2)n1 | -1.42% | 1.25% | 1.83% | 16% (active) | 52.4% (active)
CN1CCCCC1Cn1cc(C(=O)c2cc([N+](=O)[O-])ccc2I)c2ccccc21 (stereo not given) | -0.48% | 0.44% | 0.04% | -2.69% | 4.92%
CCCC(C)NC(=O)c1ccc(Cl)c(Cl)c1 (stereo not given) | 1.38% | 1.88% | 1.26% | -2.38% | -1.56%
CNCCCC1(c2ccccc2)OC(C)(C)c2ccccc21 (stereo not given) [talopram] | -0.51% | -1.8% | 0.91% | -2.03% | -3.52%
O=S1(=O)CCN(CN2CCS(=O)(=O)NC2)CN1 [taurolidine] | 0.08% | 2.04% | -0.86% | -0.85% | 0.19%
CC/C(=C(\c1ccccc1)c1ccc(OCCN(C)C)cc1)c1ccccc1 [tamoxifen] | -0.39% | 1.81% | 0.36% | 0.06% | 11.2%
CN1C2CCC1CC(OC(c1ccccc1)c1ccc(Cl)cc1)C2 (stereo not given) | 5.63% | 6.26% | -1.76% | -2.87% | 17.4% (active)

SMILES | inhibition of SARS-CoV-2 cytopathic effect (1 nM) | inhibition of SARS-CoV-2 cytopathic effect (8.33 nM) | inhibition of SARS-CoV-2 cytopathic effect (100 nM) | inhibition of SARS-CoV-2 cytopathic effect (833.33 nM) | inhibition of SARS-CoV-2 cytopathic effect (10000 nM)
O=C(O)c1cc(/N=N/c2ccc(S(=O)(=O)Nc3ccccn3)cc2)ccc1O [sulfasalazine] | -0.13% | -2.23% | -0.23% | -1.38% | 0.47%
c1coc(CNc2ncnc3[nH]cnc23)c1 [kinetin] | -0.75% | 1.25% | 1.35% | 3.24% | 2.8%
Cc1nc(-c2cn3c(n2)-c2ccc(-c4cnn(C(C)(C)C(N)=O)c4)cc2OCC3)n(C(C)C)n1 [taselisib] | 3.71% | 1.62% | -1.05% | -1.92% | -8.91%
O=C(Nc1cc(-c2ccccc2)nn1-c1ccccc1F)c1ccc([N+](=O)[O-])cc1 | -0.89% | 1.45% | 1.23% | -3.16% | 2.79%
O=C(Oc1ccccc1)c1ccccc1O [phenyl-salicylate] | -7.58% | -2.22% | -0.85% | 3.43% | 5.08%
CC(C)c1c(NC(=O)Nc2ccc(Cl)cc2)c(=O)n(-c2ccccc2)n1C | 0.15% | 0.39% | 0.07% | -1.16% | -0.11%
CCOC(=O)c1ncn2c1CN(C)C(=O)c1cc(N=[N+]=[N-])ccc1-2 | 3.15% | 7.03% | 2.59% | -0.14% | -2.15%
CCN(CC)C(=S)SSC(=S)N(CC)CC [disulfiram] | 1.63% | 1.79% | 1.68% | 26.5% (active) | 13.2%
Cc1cccc(Nc2nc(-c3ccncc3)cs2)c1 | 0.53% | -0.51% | -0.62% | 8.36% | 48.4% (active)
OCCNC1CCCc2c1[nH]c1ccc(-c3ccccc3)cc21 (stereo not given) [casin] | -1.66% | 3% | 1.22% | -2.43% | 14.4%
Cc1cnc(C(=O)NCCc2ccc(S(=O)(=O)NC(=O)NC3CCCCC3)cc2)cn1 [glipizide] | -3.14% | -1.53% | -0.68% | -1.78% | 0.54%
CN=C(N)NCCC[C@H](N)C(=O)O [L-monomethylarginine] | -0.78% | -1.38% | 0.7% | 1.39% | -1.85%
C[C@H](CCC(=O)O)[C@H]1CC[C@H]2[C@@H]3C[C@H](O)[C@@H]4C[C@H](O)CC[C@]4(C)[C@H]3CC[C@]12C [Hyodeoxycholic acid (HDCA)] | -1.55% | 0.2% | 1% | 2.52% | -1.93%
c1nc(CC2CCNCC2)c[nH]1 [immepip] | -1.43% | -3.19% | -3.25% | -0.04% | 0.13%
Cc1ncc(-c2ccnc(Nc3ccc(S(C)(=O)=O)cc3)n2)n1C(C)C | 0.38% | -1.83% | -1.95% | 6.02% | -2.7%
